# Data published in PubChem BioAssay (NCATS).
# Where “and” joins values, the source holds several entries; their conditions need not be identical. Equal values may be shown once. A number with no mark means an inactive call. Records with an inconclusive call do not appear. A call without a number means that no potency is given here. Calls of active or inactive are those of the source. Unless noted, calls come from the whole dose curve; as a rule, active = well fitted curve in the direction sought with a large enough effect; inconclusive = small, poorly fitted or top-dose-only effect, or another doubt; inactive = no such curve, though single readings can be large; an effect the other way counts as inactive or inconclusive.
# What was measured:
# [1] = target: Protein phosphatase 1D (Homo sapiens) (UniProt O15297); experiment: Rhodamine-PBP qHTS Assay for Modulators of WT P53-Induced Phosphatase 1 (WIP1) (AID 1347425)
# Method in brief: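 WIP1 (5 nM final) was preincubated with compound for 1 hour at room temperature. It then dephosphorylated 10 uM VEPPL-pS-QETFS peptide in Tris-HCl pH 7.5 with 30 mM MgCl2. Released Pi was detected by 10 uM Rh-PBP fluorescence (ex 525/em 598 nm) read at 1-min intervals for 11 min, as delta f1 - f0.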
# [2] = Primary qHTS for inhibitors of La Crosse Virus (LACV) - induced cell death in SH-SY5Y cells (AID 1508616);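 note: top concentration of the series differs between compounds; higher means more rescue of cells from virus-induced death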
# Method in brief: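 Readout was luminescence from ATPLite 1step added after a 6-day LACV infection (0.01 MOI) of SH-SY5Y cells that had received pin-transferred compound 24 hr after seeding.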
# [3] = Counterscreen qHTS for small molecule stabilizers of the endoplasmic reticulum resident proteome: GLuc-NoTag assay (AID 1508627); note: potency is the fitted concentration of half-maximal effect;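 for activity change, negative = inhibition: SH-SY5Y cells given compound then 100 nM thapsigargin to empty ER calcium; series mostly up to about 76 µM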
# Method in brief: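 Luminescence of Gaussia luciferase secreted into the medium (coelenterazine, 0.07x final, unlysed cells) was the read-out. Human SH-SY5Y neuroblastoma cells constitutively secreting untagged GLuc received compound for 19 h, then 100 nM thapsigargin for 4 h.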
# [4] = target: Cytochrome P450 2C9 (Homo sapiens) (UniProt P11712); experiment: Cytochrome P450 family 2 subfamily C member 9 (CYP2C9) small molecule antagonists: luciferase biochemical (cell-free) qHTS assay (AID 1645842; active = well fitted curve in the direction sought with a large enough effect in the repeat runs; an effect the other way counts as inactive or inconclusive; note: series mostly up to about 57 µM; nearly all actives have a fitted effect of over 55% in size)
# Method in brief: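 Luminescence, after 20 min with luciferin detection reagent, reflected CYP2C9 turnover during a 1 h NADPH-driven reaction at 37C. Enzyme-substrate mix contained 0.4% bovine serum albumin and was preincubated with compound 10 min at room temperature.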
# [5] = Confirmatory qHTS for small molecule stabilizers of the endoplasmic reticulum resident proteome: Secreted ER Calcium Modulated Protein (SERCaMP) assay (AID 1508628); note: nearly all actives have a fitted effect of over 40% in size; note: potency is the fitted concentration of half-maximal effect
# Method in brief: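 We seeded SH-SY5Y-GLuc-SERCaMP cells, added compounds (three concentrations in the primary run, eleven up to 76.6 uM in confirmation), incubated 16 h, depleted ER calcium with thapsigargin, and read luciferase 4 h later.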
# [6] = Cell Viability qHTS for small molecule stabilizers of the endoplasmic reticulum resident proteome (AID 1508629); conditions: cell viability counter-screen, 100 nM thapsigargin for final 4 h;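 note: compound exposure about 46 h in total before the viability read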; note: potency is the fitted concentration of half-maximal effect;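 for max response: human SH-SY5Y neuroblastoma cells carrying the GLuc-SERCaMP reporter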
# [7] = A High-Content qHTS Against Drug Library for the Identification of Small Molecules that Inhibit DYT1 Early Onset Primary Dystonia-Associated Cell Pathology (AID 1645839; calls by dose curve; note: series mostly up to about 46 µM)
# Method in brief: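 In this high-content image screen, delE TorsinA mislocalization in inducible Flp-In 293 cells is scored as %pathology, with cell count serving as the counterscreen. Compound exposure lasts 48 h under tetracycline induction in reduced-serum medium.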
# [8] = Validation qHTS assay for inhibitors of Activation Induced Cytidine Deaminase (AID): UDG Counterscreen signal (AID 1347427)
# Method in brief: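 Counterscreen read of UDG activity (2 U/mL, 4/3x) in the FRET deamination format with AID (1 uM, 4/3x), DJC20/DJC23 substrates (250 nM, 4x), 4 h at room temperature. NaOH stop, fluorescence at 560 ex/665 em.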
# [9] = target: Single-stranded DNA cytosine deaminase (Homo sapiens) (UniProt Q9GZX7); experiment: Validation qHTS assay for inhibitors of Activation Induced Cytidine Deaminase (AID): AID signal (AID 1347429)
# Method in brief: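 In this coupled qHTS, AID deaminates a FRET-labelled ssDNA substrate in the presence of UDG over 4 hr at room temperature. Compounds span up to 114 uM final.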
# [10] = target: Calcium and integrin-binding protein 1 (Homo sapiens) (UniProt Q99828); experiment: Validation qHTS for Identification of Calcium Integrin Binding protein 1 (CIB1) Competitor (AID 1508618)
# Method in brief: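 Fluorescence polarization with 1 uM CIB1-GST and 100 nM FITC-alphaIIb peptide in HEPES pH 7.4, NaCl, 5 mM CaCl2, Tween20. Compounds at up to 114 uM final, preincubated with protein 15 min; read after 15 min more at RT.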
# [11] = Primary qHTS for small molecule stabilizers of the endoplasmic reticulum resident proteome: Secreted ER Calcium Modulated Protein (SERCaMP) assay (AID 1508630)
# Method in brief: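 GLuc-SERCaMP-expressing SH-SY5Y cells, pretreated 16 h with compound, are challenged with thapsigargin to empty ER calcium stores; after 4 h, coelenterazine is added directly to the medium and luminescence is imaged.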
# [12] = target: Calcium and integrin-binding protein 1 (Homo sapiens) (UniProt Q99828); experiment: Primary qHTS for Identification of Calcium Integrin Binding Protein 1 (CIB1) Competitor (AID 1508620);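 note: GST tagged CIB1 binding a fluorescein labelled alphaIIb integrin peptide tracer; top concentration of the series differs between compounds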
# Method in brief: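 CIB1-GST (1 uM final) and compound incubated 15 min at room temperature before adding FITC-alphaIIb peptide tracer (100 nM final). Competition for binding read by fluorescence polarization (ex 480, em 540) after another 15 min at room temperature.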
# [13] = Primary qHTS for inhibitors of SARS-S pseudo-typed particle cell entry (AID 1479145; calls by dose curve; note: nearly all actives have a fitted effect of over 45% in size; for activity change, negative = inhibition: series mostly up to about 57 µM)
# [14] = Primary qHTS for Huh7 cytotoxicity: counterscreen for inhibitors of MERS-S pseudotyped particle cell entry (AID 1479147; calls by dose curve)
# [15] = Primary qHTS for inhibitors of MERS-S pseudo-typed particle cell entry (AID 1479149; calls by dose curve; note: nearly all actives have a fitted effect of over 60% in size; for activity change, negative = inhibition: series mostly up to about 57 µM)
# [16] = Primary qHTS for Vero E6 cytotoxicity: counterscreen for inhibitors of SARS-S pseudo-typed particle cell entry (AID 1479150; calls by dose curve)
# Sequence of Single-stranded DNA cytosine deaminase (Homo sapiens) (Q9GZX7 whole entry, looked up): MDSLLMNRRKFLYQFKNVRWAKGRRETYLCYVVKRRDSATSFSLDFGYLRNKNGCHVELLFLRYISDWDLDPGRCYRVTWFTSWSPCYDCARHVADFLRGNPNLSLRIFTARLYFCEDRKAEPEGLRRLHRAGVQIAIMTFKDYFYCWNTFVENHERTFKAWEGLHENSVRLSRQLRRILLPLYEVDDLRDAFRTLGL
# Sequence of Calcium and integrin-binding protein 1 (Homo sapiens) (Q99828 whole entry, looked up): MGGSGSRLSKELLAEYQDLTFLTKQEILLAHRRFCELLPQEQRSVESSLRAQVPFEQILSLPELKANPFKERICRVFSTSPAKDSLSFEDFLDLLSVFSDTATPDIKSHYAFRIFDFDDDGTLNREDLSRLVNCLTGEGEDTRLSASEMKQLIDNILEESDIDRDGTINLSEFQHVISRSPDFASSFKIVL
# Sequence of Cytochrome P450 2C9 (Homo sapiens) (P11712 whole entry, looked up): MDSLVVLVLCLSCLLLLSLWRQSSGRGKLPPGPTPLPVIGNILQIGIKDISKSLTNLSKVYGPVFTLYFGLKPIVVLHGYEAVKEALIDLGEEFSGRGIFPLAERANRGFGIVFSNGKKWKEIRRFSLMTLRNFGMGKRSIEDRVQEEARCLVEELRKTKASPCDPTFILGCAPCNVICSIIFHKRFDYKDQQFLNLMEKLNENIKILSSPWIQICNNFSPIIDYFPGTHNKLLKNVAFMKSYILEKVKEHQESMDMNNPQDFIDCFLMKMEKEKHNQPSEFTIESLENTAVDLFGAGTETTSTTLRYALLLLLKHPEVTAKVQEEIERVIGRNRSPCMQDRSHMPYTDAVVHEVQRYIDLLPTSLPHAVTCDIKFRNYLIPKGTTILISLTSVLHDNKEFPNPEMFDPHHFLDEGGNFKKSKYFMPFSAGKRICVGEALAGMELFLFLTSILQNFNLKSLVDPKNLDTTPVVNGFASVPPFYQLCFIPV
# Sequence of Protein phosphatase 1D (Homo sapiens) (O15297 whole entry, looked up): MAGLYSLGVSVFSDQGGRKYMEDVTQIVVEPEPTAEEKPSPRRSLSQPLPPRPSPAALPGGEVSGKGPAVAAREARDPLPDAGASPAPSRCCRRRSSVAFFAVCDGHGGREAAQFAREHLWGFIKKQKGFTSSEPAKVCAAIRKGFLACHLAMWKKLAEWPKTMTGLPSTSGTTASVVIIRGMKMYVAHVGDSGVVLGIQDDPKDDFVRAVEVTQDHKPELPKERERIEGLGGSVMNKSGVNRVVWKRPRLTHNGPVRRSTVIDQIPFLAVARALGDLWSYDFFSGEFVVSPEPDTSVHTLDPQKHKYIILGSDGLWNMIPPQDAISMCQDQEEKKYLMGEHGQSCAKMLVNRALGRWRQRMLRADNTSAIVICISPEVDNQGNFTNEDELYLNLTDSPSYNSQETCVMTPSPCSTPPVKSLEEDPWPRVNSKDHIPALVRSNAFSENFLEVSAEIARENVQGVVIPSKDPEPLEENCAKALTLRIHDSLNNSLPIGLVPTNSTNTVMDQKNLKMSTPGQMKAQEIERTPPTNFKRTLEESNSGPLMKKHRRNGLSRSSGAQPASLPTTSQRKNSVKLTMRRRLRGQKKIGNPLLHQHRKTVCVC
compound,measurement,setting,value
Oc1ccc2c3c1O[C@H]1[C@@H](O)C=C[C@H]4[C@@H](C2)NCC[C@@]341,outcome,[1],inactive
same,outcome,[2],inactive
same,Potency,[3],inactive
same,Potency,[4],inactive
Nc1c(Cl)c(Cl)c(Cl)c(Cl)c1Cl,outcome,[1],inactive
same,outcome,[2],inactive
same,Potency,[3],inactive
same,Potency,[5],inactive
same,max response,[6],1.55%
same,Potency,[7],inactive
same,Potency,[4],inactive
O=C(O)Cc1cnc[nH]1,outcome,[8],inactive
same,outcome,[9],inactive
same,outcome,[2],inactive
same,outcome,[10],inactive
same,Potency,[11],inactive
CC[C@@H](C(N)=O)N1CCCC1=O,outcome,[9],inactive
same,outcome,[2],inactive
same,outcome,[10],inactive
same,outcome,[12],inactive
NC(CCP(=O)(O)O)C(=O)O (stereo unspecified),outcome,[9],inactive
same,outcome,[2],inactive
same,outcome,[10],inactive
same,Potency,[11],inactive
Cc1c(C(=O)c2cccc3ccccc23)c2cccc3c2n1[C@H](CN1CCOCC1)CO3,outcome,[9],inactive
same,outcome,[12],inactive
same,"activity change, negative = inhibition",[11],-12% [at 3.88 µM]
CC(C)C[C@H](NC(=O)[C@@H](O)[C@H](N)Cc1ccccc1)C(=O)O,Potency,[13],inactive
same,Potency,[14],inactive
same,Potency,[15],inactive
same,Potency,[16],inactive
NC1CCc2cc(O)c(O)cc2C1 (stereo unspecified),outcome,[9],inactive
same,outcome,[10],inactive
same,Potency,[3],inactive
same,Potency,[5],inactive
same,max response,[6],25.8%
CN1[C@@H]2CC[C@H]1CC(OC(=O)C(O)c1ccccc1)C2 (stereo partly specified),Potency,[13],inactive
same,Potency,[14],inactive
same,Potency,[15],inactive
same,Potency,[16],inactive
NCCS,Potency,[13],inactive
same,Potency,[14],inactive
same,Potency,[15],inactive
same,Potency,[16],inactive
CN1CCN(c2c(F)cc3c(=O)c(C(=O)O)cn4c3c2OCN4C)CC1,Potency,[13],inactive
same,Potency,[14],inactive
same,Potency,[15],inactive
same,Potency,[16],inactive
CC(C)(C)c1nnc(NS(=O)(=O)c2ccccc2)s1,Potency,[13],inactive
same,Potency,[14],inactive
same,Potency,[15],inactive
NC1CC1c1ccccc1 (stereo unspecified),outcome,[9],inactive
same,outcome,[2],inactive
same,outcome,[10],inactive
same,Potency,[11],inactive
O=C1CCCN1CC#CCN1CCCC1,outcome,[9],inactive
same,outcome,[2],inactive
same,outcome,[10],inactive
same,Potency,[11],inactive
CCCN1CCC[C@H](c2cccc(O)c2)C1,outcome,[9],inactive
same,outcome,[2],inactive
same,outcome,[10],inactive
same,Potency,[11],inactive
C=CCNC(N)=S,Potency,[13],inactive
same,Potency,[14],inactive
same,Potency,[15],inactive
same,Potency,[16],inactive
c1ccc2sc(C3(N4CCCCC4)CCCCC3)cc2c1,outcome,[9],inactive
same,outcome,[10],inactive
same,Potency,[11],inactive
O=C(Cc1ccc(Cl)c(Cl)c1)N1CCCCC1CN1CCCC1 (stereo unspecified),outcome,[9],inactive
same,outcome,[2],inactive
same,outcome,[10],inactive
same,Potency,[11],inactive
COc1ncnc(NS(=O)(=O)c2ccc(N)cc2)c1OC,Potency,[13],inactive
same,Potency,[14],inactive
same,Potency,[15],inactive
same,Potency,[16],inactive
CC(C)Oc1cccnc1N(C)C1CCN(Cc2ccccc2)CC1,outcome,[9],inactive
same,outcome,[2],inactive
same,outcome,[10],inactive
same,Potency,[11],inactive
CNCCc1ccc(O)c(O)c1,outcome,[9],inactive
same,outcome,[10],inactive
same,Potency,[3],11.2 µM (active)
same,Potency,[5],39.8 µM (active)
same,max response,[6],11.4%
Nc1nc2c(ncn2CCC(CO)CO)c(=O)[nH]1,Potency,[13],inactive
same,Potency,[14],inactive
same,Potency,[15],inactive
same,Potency,[16],inactive
COc1ccccc1O,Potency,[13],inactive
same,Potency,[14],inactive
same,Potency,[15],inactive
same,Potency,[16],inactive
O=C(O)[C@@H]1CCN1,outcome,[9],inactive
same,outcome,[2],inactive
same,outcome,[10],inactive
same,Potency,[11],inactive
Cc1nccc2c1[nH]c1ccccc12,outcome,[9],inactive
same,outcome,[2],inactive
same,outcome,[10],inactive
same,Potency,[11],inactive
CS(=O)(=O)c1ccc(C(=O)Nc2ccc(Cl)c(-c3ccccn3)c2)c(Cl)c1,Potency,[13],inactive
same,Potency,[14],inactive
same,Potency,[15],inactive
same,Potency,[16],inactive
COc1ccc2c(c[n+](C)c3c4cc5c(cc4ccc23)OCO5)c1OC,outcome,[9],inactive
same,Potency,[11],inactive
CC[N+](C)(CC)CCOC(=O)C(O)(c1ccccc1)C1CCCCC1 (stereo unspecified),Potency,[13],inactive
same,Potency,[14],inactive
same,Potency,[15],inactive
same,Potency,[16],inactive
C=CCN1CC[C@]23CCCCC2[C@H]1Cc1ccc(O)cc13 (stereo partly specified),outcome,[9],inactive
same,outcome,[10],inactive
same,Potency,[3],inactive
O=C(N[C@H]1CN2CCC1CC2)c1ccc(Cl)cc1,outcome,[9],inactive
same,outcome,[2],inactive
same,outcome,[10],inactive
same,Potency,[11],inactive
C[C@@H](N)Cc1cnc[nH]1,outcome,[9],inactive
same,outcome,[2],inactive
same,outcome,[10],inactive
same,Potency,[11],inactive
C[C@]12CCC3C(CC[C@H]4C[C@H](O)CC[C@]34C)C1CC[C@@H]2C(=O)CO (stereo partly specified),outcome,[9],inactive
same,outcome,[2],inactive
same,outcome,[10],inactive
same,Potency,[11],inactive
CC[C@@]1(O)C(=O)OCc2c1cc1n(c2=O)Cc2cc3ccccc3nc2-1,outcome,[9],inactive
same,outcome,[2],inactive
same,outcome,[10],inactive
same,Potency,[11],inactive
CCc1c(C)[nH]c2c1C(=O)C(CN1CCOCC1)CC2 (stereo unspecified),Potency,[13],inactive
same,Potency,[14],inactive
same,Potency,[15],inactive
same,Potency,[16],inactive
CCCCc1ccc(C(=O)O)nc1,outcome,[9],inactive
same,outcome,[2],inactive
same,outcome,[10],inactive
same,Potency,[11],inactive
same,Potency,[4],inactive
C[N+]1(C)C2CCC1CC(OC(=O)C(CO)c1ccccc1)C2 (stereo unspecified),outcome,[9],inactive
same,outcome,[2],inactive
same,outcome,[10],inactive
same,Potency,[11],inactive
C#CCOC(=O)C1=CCCN(C)C1,outcome,[9],inactive
same,outcome,[2],inactive
same,outcome,[10],inactive
same,Potency,[11],inactive
C/C=C(/C)C(=O)O[C@H]1C(C)=C2[C@H]([C@@H]1OC(=O)CCCCCCC)[C@@](C)(OC(C)=O)C[C@H](OC(=O)CCC)[C@@]1(O)[C@H]2OC(=O)[C@@]1(C)O,outcome,[9],inactive
same,outcome,[10],inactive
same,outcome,[12],inactive
same,Potency,[3],inactive
same,Potency,[5],inactive
same,Potency,[6],251 nM (active) and 224 nM (active)
same,Potency,[11],inactive
